LMP1 NFkB inh – Epstein-Barr LMP1 NF-kappaB reporter inhibition; LMP1-induced NF-kappaB luciferase reporter cells, luminescence; inhibition, % at 12.5 µM; 350,000 tested, 0.69% active; in the data active means inhibition above about 41%; inconclusive means no clear call, values can overlap the other calls
TROY signal inh – TROY signaling inhibition; Q293 LMP1-TROYcd NF-kB luciferase reporter, 4 h; inhibition, % at 10 µM; 360,000 tested, 0.98% active; AID 1347056;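 active means compounds whose plate-normalised and pattern-corrected inhibition of the luciferase reporter signal at the single screening dose is 50% or more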
TWEAK-Fn14 inh – blocks TWEAK-Fn14 interaction in a reporter cell assay. TWEAK-stimulated Fn14 reporter cells, luciferase luminescence, 8 h. inhibition, % at 10 µM. 360,000 tested, 2% active. AID 1159606; in the data active means inhibition above about 50%
LGR2 inh – blocks bursicon-induced cAMP signaling via Drosophila LGR2. AID 720647. HEK293 LGR2, CRE-luciferase, bursicon-stimulated, 4 h. inhibition, % at 9.99 µM. 380,000 tested, 0.35% active;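 active means drop in luminescence signal, shown as inhibition above about 50% in the replicate tests, limit read from the data, passing the limit was not always enough; inconclusive means probably only some replicates passing the limit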;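 further: agonist challenge used bursicon conditioned medium at about half maximal strength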
HSF1 inh – HSF1 inhibition; NIH3T3-HGL HSE-luciferase, MG132-induced, luminescence 8 h; active compounds read low; activity change, negative = inhibition, % at 7.5 µM (by protocol); 300,000 tested, 0.77% active; AID 2098;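 active means more than half of replicate wells show activity change below -50%, luminescence cut by over half; inconclusive means some wells, but at most half, below -50%; inactive means no replicate well below -50%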;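 further: luciferase reports HSF-1 transcriptional activity via heat shock element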
HSF-1 act – increases HSF-1 driven luciferase reporter signal. NIH3T3-HGL HSF-1 luciferase reporter, MG132, 8 h; 100% = twice DMSO control signal. 300,000 tested, 1.7% active. activation, % at 9 µM;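 active means mean replicate activation of at least 50% with a set share of replicates each reaching 50%; inconclusive means only one of those two conditions met; inactive means mean below 50% and too few replicates reaching it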
Numbers stand for hits; - = inactive; ? = inconclusive; . = no result shown. In the library only some 3.6% were active in any assay of this set; here they are far more common.

SMILES	LMP1 NFkB inh	TROY signal inh	TWEAK-Fn14 inh	LGR2 inh	HSF1 inh	HSF-1 act
Cc1cc(Cl)ccc1OCCCC(=O)N1CCOCC1	-	-	-	.	-65	-
COc1cccc(NC(=O)CN2C(=O)COc3ccc(S(=O)(=O)N4CCC(C)CC4)cc32)c1	-	-	-	-	-	86
Cc1noc(C)c1S(=O)(=O)Nc1ccc2c(c1)CC(=O)N([C@@H](C)CO)C[C@H](C)[C@@H](CN(C)C(=O)NC1CCCCC1)O2	.	.	.	-	.	.
Cc1ccc(NC(=O)CSc2nnc(NC(=O)C(C)C)s2)c(C)c1	63	-	-	-	-	-
COC(=O)c1ccc(NC(=O)Cn2nc(-c3ccncc3)nc2SCC(=O)Nc2nccs2)cc1	-	-	-	.	-	-
O=C(O)c1ccccc1C(=O)Nc1ccc(Br)c2cccnc12	-	-	-	-	-	51
COc1ccc(NC(=O)Nc2ccc3c(c2)C(=O)N([C@H](C)CO)C[C@@H](C)[C@H](CN(C)S(=O)(=O)c2ccc(OC)cc2)O3)cc1	.	.	.	-	.	.
CCC(=O)N[C@@H]1C=C[C@H](CC(=O)NCc2ccccc2F)O[C@@H]1CO	.	.	.	-	.	.
O=C(Nc1ccc2c(c1)OCO2)C1CC(=O)N(c2ccc3c(c2)OCCO3)C1 (stereo unspecified)	-	-	-	-	-	-
CN(Cc1ccccc1)C(=O)c1ccc(NC(=O)C2=CSCCO2)cc1	-	-	-	-	-	-
O=C(Nc1ccc2c(c1)OCO2)c1cnn2c(C(F)(F)F)cc(-c3ccco3)nc12	-	-	-	.	.	.
COc1ccc2c3c([nH]c2c1)[C@H](CO)N(Cc1cc(F)ccc1F)CC31CN(C(=O)C2CCC2)C1	.	.	.	-	.	.
COc1ccc(NC(=O)COC(=O)/C=C/C(=O)OCC(=O)Nc2ccc(OC)c(Cl)c2)cc1Cl	-	-	-	-	-	138.2
COc1ccccc1N1C(=O)S/C(=C\c2cc(C)n(C)c2C)C1=O	-	-	-	-	-	54
Cc1cc(COc2ccccc2O)on1	-	.	86	-	-	-
Oc1cccc(-c2nnc(-c3cccc(O)c3)nn2)c1	-	-	85	84	.	.
O=[N+]([O-])c1nn(-c2ccc3c(c2)OCCO3)n(O)c1=Nc1ccccc1	75.3	88.2	103.9	-	-89.1	-
CC(OC(=O)c1nsc(Cl)c1Cl)C(=O)NCc1ccc2c(c1)OCO2 (stereo unspecified)	-	-	-	-	-85	-
C[C@H](CO)N1C[C@H](C)[C@@H](CN(C)S(=O)(=O)c2cccs2)Oc2ccc(NS(C)(=O)=O)cc2CC1=O	.	.	.	-	.	.
CC1CCN(CC2C(=O)O[C@@H]3C[C@@]4(C)CCC[C@H](C)C4=C[C@H]23)CC(C)(C)C1 (stereo partly specified)	-	-	55.1	-	-	-
CC1(C)CC(=O)C2=C(C1)NC1=C(C(=O)c3ccccc31)C2c1ccc(Cl)cc1 (stereo unspecified)	-	93	109	-	-	-
CC(=O)/C(N=Nc1cc2c(c([N+](=O)[O-])c1C)C(C)(C)CC2(C)C)=C(\C)O	.	81	96	.	-	-
CC(=O)N1[C@@H]2CN(C(=O)c3ccccc3)c3ccccc3[C@@H]2[C@@H]1CO	.	.	.	-	.	.
C/C(=N/NC(=O)c1ccc(C(C)(C)C)cc1)c1ccccn1	47.3	-	-	-	-	-
CCCN1C(=O)/C(=C/c2cc(C)n(C)c2C)SC1=Nc1ccc(OC)cc1	-	-	-	-	-	-
SMILES	LMP1 NFkB inh	TROY signal inh	TWEAK-Fn14 inh	LGR2 inh	HSF1 inh	HSF-1 act
O=C(COc1ccccc1)Nc1cccc(-c2nc3cc4ccccc4cc3[nH]2)c1	-	-	77	.	-	-
COc1ccc(NC(=O)N(C)C[C@H]2Oc3c(NS(=O)(=O)c4ccc(C)cc4)cccc3C(=O)N([C@H](C)CO)C[C@@H]2C)cc1	.	.	.	-	.	.
COc1ccc(OC)c(NC(=O)COc2coc(CN3CCc4ccccc43)cc2=O)c1	50	-	-	-	-	-
CCOc1ccc(C(Nc2cccnc2)c2cc(Cl)c3cccnc3c2O)cc1 (stereo unspecified)	-	-	-	-	-	-
CC(C)NC(=O)N(C)C[C@@H]1Oc2cc(Br)ccc2S(=O)(=O)N([C@H](C)CO)C[C@H]1C	.	.	.	-	.	.
CO[C@@H]1CN(C)C(=O)c2cc(NC(=O)C3CC3)ccc2OC[C@@H](C)N(Cc2nccs2)C[C@H]1C	.	.	.	-	.	.
COc1ccc(/C=C2\SC(=O)N(CCC(=O)Nc3ccccc3)C2=O)cc1OC	-	-	-	-	-	-
Cc1ccc(NC(CC(=O)c2ccccc2)c2ccc(F)cc2)cc1 (stereo unspecified)	-	-	-	-	-	-
CCCS(=O)(=O)N1CCC(C(=O)NC2CCCC(C)C2C)CC1 (stereo unspecified)	-	-	-	.	-	-
C[C@@H]1CN([C@@H](C)CO)C(=O)c2cccc(NS(C)(=O)=O)c2O[C@H]1CN(C)CC1CC1	.	.	.	-	.	.
CS(=O)(=O)N(CC(=O)N1CCN(c2cccc(Cl)c2)CC1)C1CCCCC1	-	-	67	.	-	-
C=CCn1c(C)cc(C(=O)Cn2nc(C(=O)O)c3ccccc3c2=O)c1C	-	-	55	-	-	-
Cc1oc(=O)c(NC(=O)c2cccc(Cl)c2)cc1C(=O)c1ccccc1	-	-	-	-	-	123
c1ccc(Nc2c(-c3ccco3)nc3ccccn23)cc1	-	-	-	-	-	81
Cc1ccc2nc3sc(C(=O)Nc4c(C)[nH]c(=O)[nH]c4=O)c(N)c3cc2c1	-	-	53	-	-	-
CC[C@@H](C)C(C(=O)N1CCN(C(=O)OC(C)(C)C)CC1)n1cc(-c2cn([C@@H](C)C(=O)N3CCN(C(=O)OC(C)(C)C)CC3)nn2)nn1 (stereo partly specified)	-	54.6	-	.	-	-
CC(C)CC#Cc1ccc2c(c1)O[C@H](CN(C)C(=O)Cc1ccccc1)[C@@H](C)CN([C@@H](C)CO)S2(=O)=O	.	.	.	-	.	.
CCCC(=O)Nc1cccc(NC(=O)c2cccc([N+](=O)[O-])c2C)c1	-	-	-	-	-71	-
Cc1cc(C2C(C#N)=C(N)OC3=C2C(=O)CCC3)c(C)s1 (stereo unspecified)	-	-	-	.	-	-
Cc1ccc(C(=O)N/C(=C\c2ccc(-c3ccc(Br)cc3)o2)C(=O)NCCCN(C)C)cc1	-	-	-	?	-97.5	-
Cc1cc(/C=c2/sc3nc4ccccc4n3c2=O)c(C)n1-c1ccccn1	56	75	83	.	-91	-
CCCNC(=O)N1CC2(CCN(C(=O)c3ccncc3)CC2)c2c([nH]c3cc(OC)ccc23)[C@@H]1CO	.	.	.	-	.	.
Cn1c(=O)oc2cc(S(=O)(=O)N3CCCCC3)ccc21	-	-	-	-	-	113
CCC(=O)NC(=S)Nc1ccc(S(=O)(=O)N2CCN(C)CC2)cc1	-	-	-	-	-	79
C[C@@H]1CN([C@@H](C)CO)C(=O)c2c(c3ccccc3n2C)-c2ccccc2CO[C@@H]1CN(C)Cc1ccccc1C(F)(F)F	.	.	.	-	.	.
COc1cc(C(=O)NCc2ccc(-c3nc4ccccc4s3)cc2)cc(OC)c1OC	-	-	-	.	-	-
COc1ccc2oc(=O)c(C(=O)Nc3cccc(C(C)=O)c3)cc2c1	-	-	-	-	-	-
Cc1ccc(C(=O)N2CCN(c3ncnc4c(-c5ccccc5)nsc34)CC2)cc1	.	.	.	.	-	-
CNC[C@@H]1Oc2ccc(NS(=O)(=O)c3cccs3)cc2C(=O)N([C@@H](C)CO)C[C@H]1C	.	.	.	-	.	.
